Source: PubChem BioAssay (Tox21)
Records with an inconclusive call do not appear. Activity calls are given as the source filed them. Unless noted, the call rests on the fitted dose curve; in most records, active means well fitted curve in the direction sought with a large enough effect in the repeat runs; inconclusive means weak or mixed curves; inactive means no such curve, though single readings can be large; an effect the other way counts as inactive or inconclusive.

What was measured:
[1] = qHTS RealTime-Glo MT Cell Viability Assay in HEK293 cells - 8 hour (AID 1224887); further: top concentration of the series differs between compounds; nearly all actives have a fitted effect of over 50% in size
Method in brief: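 HEK293 cells mixed with RealTime-Glo reagents (NanoLuc plus cell-permeant prosubstrate) at 600 cells/well, preincubated 5 h at 37 C/5% CO2, then given 23 nL compound in DMSO. Nonlytic luminescence from viable cells was read at 0, 8, 16, 24, 32 and 40 h.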

[2] = A CellTox Green Cytotoxicity Assay to monitor cytotoxicity in HEK293 cells - 16 hour (AID 1224888); further: nearly all actives have a fitted effect of over 35% in size
Method in brief: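 HEK293 cells premixed with CellTox Green dye were seeded at 600 cells/well and left 5 h at 37 C/5% CO2 before pin transfer of 23 nL compound in DMSO. Fluorescence from dye bound to dead-cell DNA was read during 40 h treatment.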

[3] = qHTS RealTime-Glo MT Cell Viability Assay in HepG2 cells - 0 hour (AID 1224889); further: nearly all actives have a fitted effect of over 50% in size
Method in brief: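 Real-time, nonlytic viability: 600 HepG2 cells/well mixed with NanoLuc enzyme plus prosubstrate; 5 h settle, compound (DMSO) added by pintool; luminescence monitored over 40 h at 37 C.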

[4] = A CellTox Green Cytotoxicity Assay to monitor cytotoxicity in HepG2 cells - 8 hour (AID 1224890); further: nearly all actives have a fitted effect of over 45% in size
Method in brief: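 HepG2 cells were seeded together with the CellTox Green dye at 600 cells/well, left 5 h at 37 C/5% CO2, then given compounds in DMSO. Fluorescence from dye bound to dead-cell DNA was read repeatedly over 40 h of treatment at 37 C.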

[5] = qHTS assay to identify small molecule antagonists of the estrogen receptor alpha (ER-alpha) signaling pathway using the BG1 cell line in the presence of 0.1 nM 17-beta-estradiol - cell viability counter screen (AID 1259241); further: nearly all actives have a fitted effect of over 40% in size
Method in brief: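 Estradiol-stimulated (0.1 nM) VM7Luc4E2 cells exposed to compounds 22 hr; viability measured by fluorescence of cleaved CellTiter-Fluor substrate after 30 min.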

[6] = qHTS assay to identify small molecule antagonists of the androgen receptor (AR) signaling pathway using the MDA cell line in the presence of 0.5 nM R1881 - cell viability counter screen (AID 1259242); further: nearly all actives have a fitted effect of over 45% in size
Method in brief: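 MDA-kb2 cells (human breast carcinoma, stably carrying MMTV-luciferase reporter) were exposed to compounds with 0.5 nM R1881 (final) for 16 hr at 37C, 0% CO2; viability then read as live-cell protease fluorescence (CellTiter-Fluor, 30 min) in the same wells.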

[7] = target: Estrogen receptor (Homo sapiens) (UniProt P03372); assay: qHTS assay to identify small molecule antagonists of the estrogen receptor alpha (ER-alpha) signaling pathway using the BG1 cell line in the presence of 0.1 nM 17-beta-estradiol (AID 1259244); further: nearly all actives have a fitted effect of over 50% in size
Method in brief: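 VM7Luc4E2 cells (endogenous full-length ER-alpha, stable 4xERE-luciferase) were grown 5 days in phenol red-free medium with charcoal-stripped FBS, then exposed 22 h at 37C to compounds plus 0.1 nM (final) 17beta-estradiol; ONE-Glo luminescence read-out.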

[8] = qHTS assay to identify small molecule HDAC inhibitors (AID 1259364); further: top concentration of the series differs between compounds; nearly all actives have a fitted effect of over 45% in size
Method in brief: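 Wild-type HCT-116 cells were plated overnight, exposed to compounds for 2 h at 37 °C, then given HDAC-Glo class I/II luminogenic reagent for 30 min at room temperature before luminescence was read.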

[9] = qHTS assay to identify small molecule phospholipidosis (PLD) inducers (AID 1259344; active means well fitted curve in the direction sought with a large enough effect; an effect the other way counts as inactive or inconclusive)
Method in brief: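 Fluorescent phospholipid staining (LipidTOX Red) measured by automated microscopy in fixed HepG2 cells after 24 h treatment; nuclei counterstained with Hoechst 33342; amiodarone as reference inducer.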
On the % scale 0 is the no-effect control and ±100 the full control effect.

Chain of Estrogen receptor (Homo sapiens) (P03372 whole entry, looked up): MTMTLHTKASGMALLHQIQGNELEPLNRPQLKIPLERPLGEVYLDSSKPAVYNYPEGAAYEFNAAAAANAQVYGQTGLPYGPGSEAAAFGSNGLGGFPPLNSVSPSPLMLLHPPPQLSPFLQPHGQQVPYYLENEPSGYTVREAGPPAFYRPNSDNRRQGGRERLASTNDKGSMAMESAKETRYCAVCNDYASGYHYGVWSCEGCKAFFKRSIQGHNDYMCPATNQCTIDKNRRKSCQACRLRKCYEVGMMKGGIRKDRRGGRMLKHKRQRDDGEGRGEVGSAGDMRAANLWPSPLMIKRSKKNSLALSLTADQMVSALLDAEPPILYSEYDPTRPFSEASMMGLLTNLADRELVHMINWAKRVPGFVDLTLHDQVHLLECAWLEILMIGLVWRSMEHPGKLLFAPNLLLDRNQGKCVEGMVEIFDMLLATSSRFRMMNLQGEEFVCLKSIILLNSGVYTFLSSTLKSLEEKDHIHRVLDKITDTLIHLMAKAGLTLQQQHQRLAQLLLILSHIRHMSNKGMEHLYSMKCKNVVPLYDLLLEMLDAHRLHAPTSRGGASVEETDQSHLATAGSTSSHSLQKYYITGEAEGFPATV

Cc1cccc(N)n1
inactive: outcome [1] | Potency [2] | Potency [3] | Potency [4] | outcome [5] | outcome [6] | outcome [7] | Potency [8]

CCC(C)SSC(C)CC (stereo unspecified)
inactive: outcome [1] | Potency [2] | Potency [3] | Potency [4] | outcome [5] | outcome [6] | outcome [7] | Potency [8]

OCCC(F)(F)C(F)(F)C(F)(F)C(F)(F)C(F)(F)C(F)(F)F
inactive: outcome [1] | Potency [2] | Potency [3] | Potency [4] | outcome [5] | outcome [6] | outcome [7] | Potency [8]

N=C(N)N1CCc2ccccc2C1
inactive: activity change, negative = cytotoxicity [1] 2.38% [at 6.97 µM] | activity change [2] -13.7% [at 6.97 µM, stronger effect = higher value] | activity change, negative = cytotoxicity [3] -7.09% [at 6.97 µM] | cytotoxicity increase [4] -13.8% [at 6.97 µM] | activity change, negative = cytotoxicity [5] 9.23% [at 8.39 µM] | viability change, negative = cytotoxic [6] -5.28% [at 8.39 µM] | Potency [9]

CCCC(=O)CC
inactive: outcome [1] | Potency [2] | Potency [3] | Potency [4] | outcome [5] | outcome [6] | outcome [7] | Potency [8]

CC(C)(C)c1ccc(N)cc1
inactive: outcome [1] | Potency [2] | Potency [3] | Potency [4] | outcome [5] | outcome [6] | outcome [7] | Potency [8]

CC(C)(O)CCCC1=CCC(C=O)CC1 (stereo unspecified)
inactive: outcome [1] | Potency [2] | Potency [3] | Potency [4] | outcome [5] | outcome [6] | outcome [7] | Potency [8]

BrCCOc1ccccc1
inactive: outcome [1] | Potency [2] | Potency [3] | Potency [4] | outcome [5] | outcome [6] | outcome [7] | Potency [8]

C/C=C(\C)C(=O)OC/C=C(\C)CCC=C(C)C
inactive: outcome [1] | Potency [2] | Potency [3] | Potency [4] | outcome [5] | outcome [6] | outcome [7] | Potency [8]

O=Cc1ccc(C(=O)O)cc1
inactive: outcome [1] | Potency [2] | Potency [3] | Potency [4] | outcome [5] | outcome [6] | outcome [7] | Potency [8]

CCC(=O)OCCOc1ccccc1
inactive: outcome [1] | Potency [2] | Potency [3] | Potency [4] | outcome [5] | outcome [6] | outcome [7] | Potency [8]

C=CC(C)(CCC=C(C)C)OC(=O)C(C)C (stereo unspecified)
inactive: outcome [1] | Potency [2] | Potency [3] | Potency [4] | outcome [5] | outcome [6] | outcome [7] | Potency [8]

CCCCCCC(O)CO (stereo unspecified)
inactive: outcome [1] | Potency [2] | Potency [3] | Potency [4] | outcome [5] | outcome [6] | outcome [7] | Potency [8]

CCCCCCCCCCCCCCCC(=O)OC
inactive: activity change, negative = cytotoxicity [1] 0.781% [at 15.8 µM] | activity change [2] 0.239% [at 15.8 µM, stronger effect = higher value] | activity change, negative = cytotoxicity [3] -16.3% [at 15.8 µM] | cytotoxicity increase [4] -16.6% [at 15.8 µM] | activity change, negative = cytotoxicity [5] 6.9% [at 19 µM] | viability change, negative = cytotoxic [6] 3.68% [at 19 µM] | activity change, negative = inhibition [7] -4.11% [at 19 µM] | activity change, negative = inhibition [8] 2.36% [at 19 µM]

O=S(=O)(O)CC(O)CCl (stereo unspecified)
inactive: outcome [1] | Potency [2] | Potency [3] | Potency [4] | outcome [5] | outcome [6] | outcome [7] | Potency [8]

O=C(O)Cc1c(Cl)ccc(Cl)c1Cl
inactive: outcome [1] | Potency [2] | Potency [3] | Potency [4] | outcome [5] | outcome [6] | outcome [7] | Potency [8]

CCCCNCC
inactive: outcome [1] | Potency [2] | Potency [3] | Potency [4] | outcome [5] | outcome [6] | outcome [7] | Potency [8]

CC1=C(O)C(=O)CO1
inactive: outcome [1] | Potency [2] | Potency [3] | Potency [4] | outcome [5] | outcome [6] | outcome [7] | Potency [8]

CC/C=C/CCCCCCCCCCOC(C)=O
inactive: outcome [1] | Potency [2] | Potency [3] | Potency [4] | outcome [5] | outcome [6] | outcome [7] | Potency [8]

COc1cc(S(N)(=O)=O)cc(C(=O)O)c1OC
inactive: outcome [1] | Potency [2] | Potency [3] | Potency [4] | outcome [5] | outcome [6] | outcome [7] | Potency [8]

Cc1ccc(O)c([N+](=O)[O-])c1
inactive: outcome [1] | Potency [2] | Potency [3] | Potency [4] | outcome [5] | outcome [6] | outcome [7] | Potency [8]

CCCC(=O)OC
inactive: outcome [1] | Potency [2] | Potency [3] | Potency [4] | outcome [5] | outcome [6] | outcome [7] | Potency [8]

CCCCCCCOC(C)=O
inactive: outcome [1] | Potency [2] | Potency [3] | Potency [4] | outcome [5] | outcome [6] | outcome [7] | Potency [8]

CCCCc1ccc(Cl)cc1
inactive: outcome [1] | Potency [2] | Potency [3] | Potency [4] | outcome [5] | outcome [6] | outcome [7] | Potency [8]

COc1ccccc1N1CCN(CC(O)COc2cc(OC)c(OC)c(OC)c2)CC1 (stereo unspecified)
inactive: outcome [1] | Potency [2] | Potency [3] | Potency [4] | outcome [5] | outcome [6] | outcome [7] | Potency [8]

CCOC(=O)CN1CCCC1=O
inactive: outcome [1] | Potency [2] | Potency [3] | Potency [4] | outcome [5] | outcome [6] | outcome [7] | Potency [8]

C/C=C(\C)C=O
inactive: outcome [1] | Potency [2] | Potency [3] | Potency [4] | outcome [5] | outcome [6] | outcome [7] | Potency [8]

Cc1cc(C)c(N)c(Cl)c1
inactive: outcome [1] | Potency [2] | Potency [3] | Potency [4] | outcome [5] | outcome [6] | outcome [7] | Potency [8]

C=CCn1cc[n+](C)c1
inactive: outcome [1] | Potency [2] | Potency [3] | Potency [4] | outcome [5] | outcome [6] | outcome [7] | Potency [8]
